Results as given in PubChem BioAssay AID777 (Sanford-Burnham Center for Chemical Genomics, 2007).
Out of some 96,000 compounds screened, about 19,000 (20%) were called active.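 How the source made its calls: active means blocking of liver enzyme CYP2C9 beyond about 50% at 5 µM (limit read from the data); inactive means the rest.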 These entries were drawn from the full list.

Target: Cytochrome P450 2C9 (Homo sapiens) (UniProt P11712)
Assay: blockers of cytochrome P450 2C9 activity – biochemical, luminescence, ADME assay, primary screen (AID 777)
Conditions: CYP2C9 Supersomes, luciferin-H conversion, at 5 µM, active compounds read high

Chain of Cytochrome P450 2C9 (Homo sapiens) (P11712 whole entry, looked up): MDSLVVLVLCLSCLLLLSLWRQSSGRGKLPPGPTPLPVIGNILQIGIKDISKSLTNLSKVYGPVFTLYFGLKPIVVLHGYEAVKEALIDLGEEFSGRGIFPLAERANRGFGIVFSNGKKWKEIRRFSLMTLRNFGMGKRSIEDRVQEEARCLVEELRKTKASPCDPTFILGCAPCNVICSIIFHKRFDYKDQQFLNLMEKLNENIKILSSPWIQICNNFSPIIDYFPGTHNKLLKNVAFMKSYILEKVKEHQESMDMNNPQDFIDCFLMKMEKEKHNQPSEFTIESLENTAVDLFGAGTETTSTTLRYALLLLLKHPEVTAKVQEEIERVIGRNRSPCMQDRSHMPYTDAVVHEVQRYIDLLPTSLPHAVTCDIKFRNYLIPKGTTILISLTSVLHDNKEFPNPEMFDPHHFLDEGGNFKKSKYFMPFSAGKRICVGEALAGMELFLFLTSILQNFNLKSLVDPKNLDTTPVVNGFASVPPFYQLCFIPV

inhibition, active:
Clc1ccc(-c2nnc(-c3ccccc3)nc2N2CCSCC2)cc1 59.2%, COc1ccc(C(=O)Nc2ccccc2C(=O)N/N=C/c2ccc(O)c(OC)c2)cc1 73.4%, CSc1nc(C)cc(SC(C(C)=O)C(=O)Nc2ccccc2)n1 (configuration not stated) 65.3%, CCn1c(SCC(=O)c2ccc(Cl)s2)nnc1-c1cccs1 69.2%, COc1ccc(CCNC(=O)CCCCn2c(=O)[nH]c3ccccc3c2=O)cc1OC 68.4%, O=C(c1ccccc1)N1CCN(c2ccc([N+](=O)[O-])c(NCc3ccco3)c2)CC1 87.1%

inhibition, inactive:
CCOc1ccc(OCC)c(-c2c(=O)n(OCc3ccc(Cl)cc3)c3ccccc3[n+]2[O-])c1 49.9%, CN1CCN(S(=O)(=O)c2ccc(NC(=O)c3ccco3)cc2)CC1 -13.5%, Cc1cc(C)nc(NC2=NCC(=O)N2c2ccc(Cl)cc2)n1 -8.5%, Cn1c(=NC(=O)c2ccco2)sc2cccc(F)c21 1%, CCOc1ccc(NC(=O)Nc2ccc(N(C)C(C)=O)cc2)cc1 -6.3%, Cc1nc2cc(S(=O)(=O)C(F)(F)F)ccc2s1 1.9%, CC(=O)Nn1cc2c(=O)n(C)c(=O)n(C)c2c1 -1.4%, CN1CCN(C(=O)C2C3C=CC(C3)C2C(=O)O)CC1 (configuration not stated) -9.2%, Cc1ccc(S(=O)(=O)N(C)CC(=O)NC2CCCC2)cc1 -30.3%, Cc1cc([N+](=O)[O-])c(N2CCC[C@@H]2C(=O)O)c([N+](=O)[O-])c1 5.1%, N#CC(C(N)=O)=C1CCC2(CC1)OCCCCO2 -39.1%, COC(CNC(=O)Cn1ncc2ccsc2c1=O)OC -15.8%, COc1ccccc1NC(=O)CC(NCCN(C)C)C(=O)O (configuration not stated) -1.4%, CSc1ccc(C#N)cc1NC(=O)c1cccc(Cl)c1 18.2%, COC(=O)C(C)C1Sc2ccccc2NC1=O (configuration not stated) 2.8%, O=C1c2ccccc2C2=Nc3ccccc3SC(c3ccccc3F)C12 (configuration not stated) 8.8%, Cc1noc(C)c1S(=O)(=O)NCCc1ccc(S(N)(=O)=O)cc1 -3.8%, O=C(NCCCCCCNC(=O)NCc1ccco1)NCc1ccco1 -11.1%, O=C1CCCC2=C1C(c1cccs1)n1nc(SCc3ccccc3)nc1N2 (configuration not stated) -9.5%, Nc1nc(SCc2ccccc2Cl)n[nH]1 -6.7%, O=C(NCc1ccccc1)C1C(=O)N(Cc2ccccc2)C(=O)C1C1(O)CCCC1 (configuration not stated) 33.6%
